Paper PMC4081100, “A DNA-binding-site landscape and regulatory network analysis for NAC transcription factors in Arabidopsis thaliana”

The sequences below were run against T1, GST-ANAC092(1-176) (Arabidopsis thaliana, UniProt Q9FKA0 1-176) (assay: universal protein binding microarray (PBM); transcription factors of Arabidopsis thaliana; high values mean tight binding). Details: protein: recombinant; tags: GST; chain copies: 2; dsDNA, one strand shown.
T1 sequence: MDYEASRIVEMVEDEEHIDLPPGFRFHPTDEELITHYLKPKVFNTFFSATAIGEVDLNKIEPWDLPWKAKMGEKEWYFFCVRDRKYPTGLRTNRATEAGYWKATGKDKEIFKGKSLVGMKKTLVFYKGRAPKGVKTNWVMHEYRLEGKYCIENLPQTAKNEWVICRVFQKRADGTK
Procedure, shortened: (§1)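 GST-tagged NAC-domain, full-length or DNA-binding-domain proteins were induced in cells, with zinc acetate added for zinc-finger proteins. They were purified on glutathione–Sepharose 4B and quantified by A280 or anti-GST western blot. Each was applied at 200 to 500 nM final, in duplicate, to custom all-10-mer Agilent 4 × 180K arrays made double-stranded by primer extension, with gapped and ungapped 8-mers scored. Binding is the normalised enrichment score (E-score).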

Row | Sequence | binding signal
1 | AGTCTTTG | 0.0553 E-score
2 | GACCGGAA | 0.0538 E-score
3 | AGAGGTAA | 0.145 E-score
4 | AGCTTGAC | 0.0728 E-score
5 | AGGGTAAT | 0.113 E-score
6 | AGGGAAAT | 0.137 E-score
7 | AGGAAACT | 0.174 E-score

These sequences were tested against GST-NTL6(1-168) (Arabidopsis thaliana, UniProt Q9SCK6 1-168) in the same assay as above. Details: protein: recombinant; tags: GST; chain copies: 2; dsDNA, one strand shown.
Procedure, shortened: as §1

Chain of GST-NTL6(1-168) (Q9SCK6 1-168): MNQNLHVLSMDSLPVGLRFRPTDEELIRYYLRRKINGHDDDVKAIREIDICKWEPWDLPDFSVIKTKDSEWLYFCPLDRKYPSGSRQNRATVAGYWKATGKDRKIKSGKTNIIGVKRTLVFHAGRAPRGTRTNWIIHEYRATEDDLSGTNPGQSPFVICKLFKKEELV

Row | Sequence | binding signal
8 | GTCAATAA | 0.109 E-score
9 | AGTCTTTG | 0.0583 E-score
10 | AGAGGTAA | 0.237 E-score
11 | AGGGTAAT | 0.143 E-score
12 | ATTCCCTC | 0.115 E-score
13 | ATAAGTCA | 0.161 E-score
14 | AGGGAAAT | 0.0669 E-score
15 | GAAGTCAA | 0.104 E-score
16 | ATTGACTG | 0.071 E-score
17 | AGGAAACT | 0.227 E-score

The sequences below were run against T2, GST-ANAC019 NAC domain (Arabidopsis thaliana, UniProt Q9C932 14-162) in the same assay as above. Details: protein: recombinant; tags: GST; chain copies: 2; dsDNA, one strand shown.
T2 sequence: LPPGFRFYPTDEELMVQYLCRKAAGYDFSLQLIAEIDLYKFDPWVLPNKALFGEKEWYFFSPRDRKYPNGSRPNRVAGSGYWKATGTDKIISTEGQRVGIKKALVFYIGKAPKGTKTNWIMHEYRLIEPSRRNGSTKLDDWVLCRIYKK
Procedure, shortened: as §1

Row | Sequence | binding signal
18 | AGTCTTTG | 0.0679 E-score
19 | GACCGGAA | 0.213 E-score
20 | AGAGGTAA | 0.0713 E-score
21 | AGCTTGAC | 0.0936 E-score
22 | AGGGTAAT | 0.116 E-score
23 | AGTCTGAC | 0.0699 E-score
24 | ATTCCCTC | 0.0664 E-score
25 | TTAGTCAA | 0.12 E-score
26 | AGTCAACG | 0.0747 E-score
27 | AGAAAGTC | 0.0754 E-score
28 | AGGGAAAT | 0.0765 E-score
29 | GAAGTCAA | 0.0675 E-score
30 | AAAAAGTC | 0.0791 E-score

What follows are sequences tested against T3, GST-ANAC055(1-171) (Arabidopsis thaliana, UniProt Q9LDY8 1-171) in the same assay as above. Details: protein: recombinant; tags: GST; chain copies: 2; dsDNA, one strand shown.
T3 sequence: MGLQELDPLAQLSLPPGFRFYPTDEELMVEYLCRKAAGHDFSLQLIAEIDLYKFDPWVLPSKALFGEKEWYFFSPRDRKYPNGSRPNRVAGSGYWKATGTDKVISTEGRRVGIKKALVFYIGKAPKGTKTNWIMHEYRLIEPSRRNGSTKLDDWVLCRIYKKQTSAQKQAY
Procedure, shortened: as §1

Row | Sequence | binding signal
31 | GTCAATAA | 0.134 E-score
32 | AAGTTGAC | 0.0649 E-score
33 | AGTCTTTG | 0.0944 E-score
34 | GACCGGAA | 0.0745 E-score
35 | AGAGGTAA | 0.0996 E-score
36 | AGGGTAAT | 0.17 E-score
37 | AGTCTGAC | 0.0555 E-score
38 | TAGTCAAA | 0.136 E-score
39 | TAGGTCAA | 0.077 E-score
40 | ATTAGTCA | 0.0956 E-score
41 | AATTGACC | 0.0684 E-score
42 | TATGGTCA | 0.0561 E-score
43 | AGAAAGTC | 0.0896 E-score
44 | CATTTGAC | 0.0579 E-score
45 | AAAAAGTC | 0.209 E-score
46 | AATTTGAC | 0.0892 E-score
47 | AGGAAACT | 0.0635 E-score

Each sequence was assayed against T4, GST-ATAF1 NAC domain (Arabidopsis thaliana, UniProt Q39013 7-158) in the same assay as above. Details: protein: recombinant; tags: GST; chain copies: 2; dsDNA, one strand shown.
T4 sequence: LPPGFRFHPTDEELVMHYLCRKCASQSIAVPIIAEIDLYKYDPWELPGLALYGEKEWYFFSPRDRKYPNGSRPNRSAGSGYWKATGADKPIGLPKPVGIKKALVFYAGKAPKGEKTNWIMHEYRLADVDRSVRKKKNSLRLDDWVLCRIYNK
Procedure, shortened: as §1

Row | Sequence | binding signal
48 | ATTTTGAC | 0.15 E-score
49 | GTCAATAA | 0.135 E-score
50 | TAGTCAGA | 0.0564 E-score
51 | AAGTTGAC | 0.0834 E-score
52 | AGAGGTAA | 0.106 E-score
53 | AGGGTAAT | 0.114 E-score
54 | AGTCAAAT | 0.213 E-score
55 | TAGTCAAA | 0.272 E-score
56 | TAGGTCAA | 0.145 E-score
57 | TTAGTCAA | 0.107 E-score
58 | ATTAGTCA | 0.109 E-score
59 | ATGTTGAC | 0.0521 E-score
60 | AATTGACC | 0.176 E-score
61 | AGAAAGTC | 0.103 E-score
62 | AGGGAAAT | 0.112 E-score
63 | GAAGTCAA | 0.0967 E-score
64 | CATTTGAC | 0.0746 E-score
65 | AAAAAGTC | 0.184 E-score
66 | ATTGACTG | 0.0846 E-score
67 | AATTTGAC | 0.237 E-score
68 | AAGGTCAG | 0.0646 E-score
69 | AGGAAACT | 0.0874 E-score

These sequences were tested against T5, GST-ANAC092(1-285) full length (Arabidopsis thaliana, UniProt Q9FKA0 1-285) in the same assay as above. Details: protein: recombinant; tags: GST; chain copies: 2; dsDNA, one strand shown.
T5 sequence: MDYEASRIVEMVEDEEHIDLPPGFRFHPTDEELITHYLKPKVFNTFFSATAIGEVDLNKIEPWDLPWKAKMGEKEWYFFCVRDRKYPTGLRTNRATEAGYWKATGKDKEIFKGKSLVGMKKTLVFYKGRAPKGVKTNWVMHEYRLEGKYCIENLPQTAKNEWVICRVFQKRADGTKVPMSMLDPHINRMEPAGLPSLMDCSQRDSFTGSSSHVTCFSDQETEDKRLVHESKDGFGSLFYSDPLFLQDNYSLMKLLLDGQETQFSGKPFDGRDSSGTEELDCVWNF
Procedure, shortened: as §1

Row | Sequence | binding signal
70 | ATTTTGAC | 0.0617 E-score
71 | AGCTTGAC | 0.065 E-score
72 | AGGGTAAT | 0.108 E-score
73 | ATAAGTCA | 0.101 E-score
74 | TTAGTCAA | 0.0778 E-score
75 | CATTGACG | 0.149 E-score
76 | AGTCAACG | 0.0699 E-score
77 | AGGGAAAT | 0.106 E-score
78 | AGGAAACT | 0.186 E-score

Each sequence was assayed against T6, GST-NAP(1-166) (Arabidopsis thaliana, UniProt O49255 1-166) in the same assay as above. Details: protein: recombinant; tags: GST; chain copies: 2; dsDNA, one strand shown.
T6 sequence: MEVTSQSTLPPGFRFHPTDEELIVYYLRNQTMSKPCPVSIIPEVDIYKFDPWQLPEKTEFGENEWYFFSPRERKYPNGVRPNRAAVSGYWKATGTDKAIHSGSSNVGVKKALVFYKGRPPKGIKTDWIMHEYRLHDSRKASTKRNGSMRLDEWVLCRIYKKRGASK
Procedure, shortened: as §1

Row | Sequence | binding signal
79 | GTCAATAA | 0.122 E-score
80 | AGAGGTAA | 0.0742 E-score
81 | AGCTTGAC | 0.0572 E-score
82 | AGTCAAAT | 0.113 E-score
83 | AGTCTGAC | 0.0965 E-score
84 | AGTCAACG | 0.0565 E-score
85 | GGTCATAC | 0.108 E-score
86 | AGGAAACT | 0.0881 E-score

What follows are sequences tested against T7, GST-NST2(1-184) (Arabidopsis thaliana, UniProt Q9M274 1-184) in the same assay as above. Details: protein: recombinant; tags: GST; chain copies: 2; dsDNA, one strand shown.
T7 sequence: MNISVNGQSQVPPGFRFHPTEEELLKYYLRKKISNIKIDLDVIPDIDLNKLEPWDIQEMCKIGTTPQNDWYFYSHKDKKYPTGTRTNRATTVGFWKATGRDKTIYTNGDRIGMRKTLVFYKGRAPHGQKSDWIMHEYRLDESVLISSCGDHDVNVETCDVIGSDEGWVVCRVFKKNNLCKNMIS
Procedure, shortened: as §1

Row | Sequence | binding signal
87 | ATTTTGAC | 0.0826 E-score
88 | GTCAATAA | 0.118 E-score
